# Source: paper PMC7862700, “An all-to-all approach to the identification of sequence-specific readers for epigenetic DNA modifications on cytosine”
# Key:
# Test in all cases: DAPPL (digital affinity profiling via proximity ligation, sequencing); 10 mM Tris-HCl pH 7.5, 50 mM NaCl, 1 mM DTT, 4% glycerol, room temperature, 30 min; GST-TFs on glutathione beads, 16-mer random dsDNA library, 0.1% formaldehyde crosslink after washing; high values mean tight binding
# Settings in all cases: protein: recombinant; tags: N-terminal GST; dsDNA, one strand shown
# SPIB = SPIB (Homo sapiens, UniProt Q01892 1-262)
# Sequence of SPIB (Q01892 whole entry, the tested form may be a part): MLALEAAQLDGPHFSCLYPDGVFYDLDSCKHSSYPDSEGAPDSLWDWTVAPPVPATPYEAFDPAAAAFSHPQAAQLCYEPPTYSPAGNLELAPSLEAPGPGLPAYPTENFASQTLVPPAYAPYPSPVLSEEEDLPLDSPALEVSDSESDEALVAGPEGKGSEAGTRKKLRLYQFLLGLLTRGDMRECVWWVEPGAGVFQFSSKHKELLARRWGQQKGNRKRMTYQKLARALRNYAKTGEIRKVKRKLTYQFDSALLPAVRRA
# In short: (§1)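 GST fusions of human transcription factors were expressed in yeast and captured with glutathione beads. Once given DNA barcodes and pooled alongside a tag-only sample, they were incubated for 30 min at room temperature with 200 nmole of a random double-stranded 16-mer DNA library in Tris/NaCl/DTT/glycerol buffer, then washed, crosslinked (0.1% formaldehyde), proximity-ligated, PCR-amplified and sequenced on an Illumina NextSeq500. The binding signal of each hexamer is its read frequency for a factor divided by its frequency for the tag-only sample.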
# ELK3 = target: T1, ELK3 (Homo sapiens, UniProt P41970 1-407)
# T1 sequence: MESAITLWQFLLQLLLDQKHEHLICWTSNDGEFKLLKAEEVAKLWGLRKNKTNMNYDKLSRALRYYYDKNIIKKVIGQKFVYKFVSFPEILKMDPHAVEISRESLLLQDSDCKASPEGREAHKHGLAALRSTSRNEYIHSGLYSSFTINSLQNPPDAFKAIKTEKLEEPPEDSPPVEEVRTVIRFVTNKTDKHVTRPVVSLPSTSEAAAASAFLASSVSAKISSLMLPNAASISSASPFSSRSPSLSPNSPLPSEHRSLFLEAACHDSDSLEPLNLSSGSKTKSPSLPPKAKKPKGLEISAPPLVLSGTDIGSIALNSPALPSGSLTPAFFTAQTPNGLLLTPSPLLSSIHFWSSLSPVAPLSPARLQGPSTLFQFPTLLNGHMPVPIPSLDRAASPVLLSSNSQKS
# In short: as §1
# ETV5 = ETV5 (Homo sapiens, UniProt P41161 1-510)
# Sequence of ETV5 (P41161 whole entry): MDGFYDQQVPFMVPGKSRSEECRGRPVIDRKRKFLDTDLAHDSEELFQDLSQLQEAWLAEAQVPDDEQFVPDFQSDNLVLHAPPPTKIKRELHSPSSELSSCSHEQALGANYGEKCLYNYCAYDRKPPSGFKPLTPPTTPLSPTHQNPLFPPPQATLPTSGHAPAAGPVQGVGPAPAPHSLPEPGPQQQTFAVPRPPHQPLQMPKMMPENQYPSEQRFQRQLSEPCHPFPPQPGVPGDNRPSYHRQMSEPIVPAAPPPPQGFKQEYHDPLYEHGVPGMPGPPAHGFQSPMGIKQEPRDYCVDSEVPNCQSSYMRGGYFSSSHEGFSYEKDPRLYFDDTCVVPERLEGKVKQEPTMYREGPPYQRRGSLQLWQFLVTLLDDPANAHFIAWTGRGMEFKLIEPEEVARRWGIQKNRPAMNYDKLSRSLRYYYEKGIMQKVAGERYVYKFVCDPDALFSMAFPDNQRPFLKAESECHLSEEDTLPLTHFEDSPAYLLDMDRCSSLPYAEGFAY
# In short: as §1
# ELK4 = target: T2, ELK4 (Homo sapiens, UniProt P28324-2 1-405)
# T2 sequence: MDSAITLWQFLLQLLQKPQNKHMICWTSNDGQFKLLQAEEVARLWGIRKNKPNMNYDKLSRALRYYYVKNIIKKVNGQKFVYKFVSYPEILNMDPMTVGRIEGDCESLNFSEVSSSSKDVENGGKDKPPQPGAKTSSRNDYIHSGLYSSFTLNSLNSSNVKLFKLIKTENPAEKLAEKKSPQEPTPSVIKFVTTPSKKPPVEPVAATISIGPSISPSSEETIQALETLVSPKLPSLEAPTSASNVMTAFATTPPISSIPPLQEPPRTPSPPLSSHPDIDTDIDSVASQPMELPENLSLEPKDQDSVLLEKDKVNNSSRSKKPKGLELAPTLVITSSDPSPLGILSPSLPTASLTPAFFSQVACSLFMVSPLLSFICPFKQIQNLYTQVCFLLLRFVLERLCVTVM
# In short: as §1
# ETV1 = ETV1 (Homo sapiens, UniProt P50549 1-477)
# Sequence of ETV1 (P50549 whole entry): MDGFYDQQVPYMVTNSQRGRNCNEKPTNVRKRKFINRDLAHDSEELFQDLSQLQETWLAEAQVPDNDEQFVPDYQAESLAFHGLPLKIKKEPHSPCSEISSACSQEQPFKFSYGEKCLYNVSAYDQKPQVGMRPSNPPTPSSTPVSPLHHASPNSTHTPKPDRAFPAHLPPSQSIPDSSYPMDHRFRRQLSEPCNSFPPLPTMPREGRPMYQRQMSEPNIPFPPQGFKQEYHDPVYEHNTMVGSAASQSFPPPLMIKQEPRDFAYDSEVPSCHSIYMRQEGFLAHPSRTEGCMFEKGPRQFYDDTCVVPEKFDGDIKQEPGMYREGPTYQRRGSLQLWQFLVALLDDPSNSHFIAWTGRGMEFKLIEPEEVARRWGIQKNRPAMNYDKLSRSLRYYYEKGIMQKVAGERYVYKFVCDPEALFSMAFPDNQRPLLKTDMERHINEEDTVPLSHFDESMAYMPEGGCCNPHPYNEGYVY
# In short: as §1
# ETS2 = target: T3, ETS2 (Homo sapiens, UniProt P15036 1-469)
# T3 sequence: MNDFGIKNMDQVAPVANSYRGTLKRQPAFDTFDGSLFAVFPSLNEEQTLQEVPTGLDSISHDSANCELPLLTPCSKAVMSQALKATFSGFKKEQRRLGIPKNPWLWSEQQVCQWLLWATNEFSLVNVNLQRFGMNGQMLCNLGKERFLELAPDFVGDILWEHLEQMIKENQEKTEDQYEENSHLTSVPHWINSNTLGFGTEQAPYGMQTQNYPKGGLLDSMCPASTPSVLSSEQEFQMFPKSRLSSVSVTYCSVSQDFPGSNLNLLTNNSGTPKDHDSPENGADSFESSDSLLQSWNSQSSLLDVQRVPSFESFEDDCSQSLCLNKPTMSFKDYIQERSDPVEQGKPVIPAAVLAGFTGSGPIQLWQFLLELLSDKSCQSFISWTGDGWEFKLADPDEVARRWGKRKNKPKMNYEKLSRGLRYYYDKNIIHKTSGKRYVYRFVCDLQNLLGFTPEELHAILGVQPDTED
# In short: as §1
# ETV7 = target: T4, ETV7 (Homo sapiens, UniProt Q9Y603 1-341)
# T4 sequence: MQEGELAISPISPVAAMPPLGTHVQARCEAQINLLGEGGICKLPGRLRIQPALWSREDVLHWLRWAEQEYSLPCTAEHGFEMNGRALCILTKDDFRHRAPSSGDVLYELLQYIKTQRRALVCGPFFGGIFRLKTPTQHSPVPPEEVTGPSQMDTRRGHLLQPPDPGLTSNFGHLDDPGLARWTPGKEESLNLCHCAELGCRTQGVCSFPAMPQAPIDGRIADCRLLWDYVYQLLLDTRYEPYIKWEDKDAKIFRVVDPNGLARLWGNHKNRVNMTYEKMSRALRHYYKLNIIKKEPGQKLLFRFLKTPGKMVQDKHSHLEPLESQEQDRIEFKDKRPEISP
# In short: as §1
# ELK1 = target: T5, ELK1 (Homo sapiens, UniProt P19419 1-428)
# T5 sequence: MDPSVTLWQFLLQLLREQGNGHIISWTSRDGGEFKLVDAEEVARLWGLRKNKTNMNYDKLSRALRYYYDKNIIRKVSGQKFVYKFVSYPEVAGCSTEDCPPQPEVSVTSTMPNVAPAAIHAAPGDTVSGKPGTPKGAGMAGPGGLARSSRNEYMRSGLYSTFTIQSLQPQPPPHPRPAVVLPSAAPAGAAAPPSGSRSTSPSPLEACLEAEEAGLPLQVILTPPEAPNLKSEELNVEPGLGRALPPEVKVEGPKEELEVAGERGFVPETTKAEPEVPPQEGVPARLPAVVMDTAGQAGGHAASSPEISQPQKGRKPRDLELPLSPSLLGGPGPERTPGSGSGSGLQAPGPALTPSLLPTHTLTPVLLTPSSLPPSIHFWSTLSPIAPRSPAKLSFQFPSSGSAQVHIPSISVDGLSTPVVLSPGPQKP
# In short: as §1
# ELF1 = ELF1 (Homo sapiens, UniProt P32519 1-619)
# Sequence of ELF1 (P32519 whole entry): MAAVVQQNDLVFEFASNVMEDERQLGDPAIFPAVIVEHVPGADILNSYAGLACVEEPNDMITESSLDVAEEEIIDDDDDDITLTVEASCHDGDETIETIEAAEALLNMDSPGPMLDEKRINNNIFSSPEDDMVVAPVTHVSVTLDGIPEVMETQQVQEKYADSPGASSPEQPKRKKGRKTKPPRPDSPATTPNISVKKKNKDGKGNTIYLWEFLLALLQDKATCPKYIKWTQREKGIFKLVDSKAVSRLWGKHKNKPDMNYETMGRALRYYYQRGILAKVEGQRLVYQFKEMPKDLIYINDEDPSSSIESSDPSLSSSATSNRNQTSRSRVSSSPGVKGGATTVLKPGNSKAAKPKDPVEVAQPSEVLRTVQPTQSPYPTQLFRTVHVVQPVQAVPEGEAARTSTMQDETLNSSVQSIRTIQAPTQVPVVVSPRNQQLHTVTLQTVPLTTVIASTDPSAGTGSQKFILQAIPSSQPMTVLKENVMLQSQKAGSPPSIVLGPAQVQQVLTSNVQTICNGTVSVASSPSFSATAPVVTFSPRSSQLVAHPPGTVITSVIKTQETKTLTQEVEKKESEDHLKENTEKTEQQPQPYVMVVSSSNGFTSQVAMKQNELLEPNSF
# In short: as §1
# ELF3 = target: T6, ELF3 (Homo sapiens, UniProt P78545 1-371)
# T6 sequence: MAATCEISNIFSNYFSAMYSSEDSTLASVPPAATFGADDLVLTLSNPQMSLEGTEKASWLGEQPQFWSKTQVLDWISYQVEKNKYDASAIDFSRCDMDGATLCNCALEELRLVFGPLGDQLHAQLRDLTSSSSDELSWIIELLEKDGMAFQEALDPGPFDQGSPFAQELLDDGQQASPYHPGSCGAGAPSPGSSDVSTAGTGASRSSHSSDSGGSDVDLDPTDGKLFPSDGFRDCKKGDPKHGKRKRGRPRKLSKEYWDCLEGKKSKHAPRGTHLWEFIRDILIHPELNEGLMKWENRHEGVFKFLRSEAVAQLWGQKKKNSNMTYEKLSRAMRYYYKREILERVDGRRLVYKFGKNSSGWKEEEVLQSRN
# In short: as §1
# ERF = target: T7, ERF (Homo sapiens, UniProt P50548 1-548)
# T7 sequence: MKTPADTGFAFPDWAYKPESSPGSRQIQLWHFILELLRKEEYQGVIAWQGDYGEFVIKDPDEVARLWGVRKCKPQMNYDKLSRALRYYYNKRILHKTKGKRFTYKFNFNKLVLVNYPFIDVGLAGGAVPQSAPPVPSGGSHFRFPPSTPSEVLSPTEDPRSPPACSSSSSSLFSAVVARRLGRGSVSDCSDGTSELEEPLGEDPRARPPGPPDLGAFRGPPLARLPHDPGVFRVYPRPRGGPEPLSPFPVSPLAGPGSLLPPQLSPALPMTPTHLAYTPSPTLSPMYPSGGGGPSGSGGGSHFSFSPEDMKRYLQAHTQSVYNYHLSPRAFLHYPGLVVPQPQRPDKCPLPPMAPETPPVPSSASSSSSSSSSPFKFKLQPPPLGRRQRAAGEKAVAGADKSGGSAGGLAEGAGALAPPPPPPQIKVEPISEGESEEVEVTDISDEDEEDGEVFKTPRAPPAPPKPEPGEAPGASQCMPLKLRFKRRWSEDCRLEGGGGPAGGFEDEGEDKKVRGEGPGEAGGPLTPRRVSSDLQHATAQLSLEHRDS
# In short: as §1
# GABPA = target: T8, GABPA (Homo sapiens, UniProt Q06546 1-454)
# T8 sequence: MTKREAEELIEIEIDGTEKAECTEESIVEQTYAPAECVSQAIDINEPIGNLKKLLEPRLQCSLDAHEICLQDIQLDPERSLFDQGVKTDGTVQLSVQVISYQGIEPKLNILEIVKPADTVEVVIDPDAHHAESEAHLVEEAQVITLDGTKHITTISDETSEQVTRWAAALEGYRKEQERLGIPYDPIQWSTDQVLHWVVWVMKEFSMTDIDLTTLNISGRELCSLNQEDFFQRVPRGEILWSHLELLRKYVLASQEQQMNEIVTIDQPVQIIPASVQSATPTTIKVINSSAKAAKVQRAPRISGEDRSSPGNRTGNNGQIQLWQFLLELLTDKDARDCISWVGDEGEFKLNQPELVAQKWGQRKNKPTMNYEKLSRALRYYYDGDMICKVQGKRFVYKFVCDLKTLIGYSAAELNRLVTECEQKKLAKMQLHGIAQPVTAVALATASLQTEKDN
# In short: as §1
# SPIC = target: T9, SPIC (Homo sapiens, UniProt Q8N5J4 1-248)
# T9 sequence: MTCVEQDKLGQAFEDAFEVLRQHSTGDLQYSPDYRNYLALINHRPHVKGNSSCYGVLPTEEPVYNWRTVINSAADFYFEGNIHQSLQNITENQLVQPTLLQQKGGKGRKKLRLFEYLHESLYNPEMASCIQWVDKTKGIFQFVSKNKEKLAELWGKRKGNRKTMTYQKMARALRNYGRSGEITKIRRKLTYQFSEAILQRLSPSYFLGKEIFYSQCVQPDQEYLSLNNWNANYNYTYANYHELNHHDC
# In short: as §1
# ETV3 = target: T10, ETV3 (Homo sapiens, UniProt P41162-2 1-143)
# T10 sequence: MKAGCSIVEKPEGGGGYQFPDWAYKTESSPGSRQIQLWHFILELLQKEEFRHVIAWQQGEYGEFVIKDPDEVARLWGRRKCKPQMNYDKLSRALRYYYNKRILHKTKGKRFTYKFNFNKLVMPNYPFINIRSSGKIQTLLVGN
# In short: as §1
# ETV6 = ETV6 (Homo sapiens, UniProt P41212 1-452)
# Sequence of ETV6 (P41212 whole entry): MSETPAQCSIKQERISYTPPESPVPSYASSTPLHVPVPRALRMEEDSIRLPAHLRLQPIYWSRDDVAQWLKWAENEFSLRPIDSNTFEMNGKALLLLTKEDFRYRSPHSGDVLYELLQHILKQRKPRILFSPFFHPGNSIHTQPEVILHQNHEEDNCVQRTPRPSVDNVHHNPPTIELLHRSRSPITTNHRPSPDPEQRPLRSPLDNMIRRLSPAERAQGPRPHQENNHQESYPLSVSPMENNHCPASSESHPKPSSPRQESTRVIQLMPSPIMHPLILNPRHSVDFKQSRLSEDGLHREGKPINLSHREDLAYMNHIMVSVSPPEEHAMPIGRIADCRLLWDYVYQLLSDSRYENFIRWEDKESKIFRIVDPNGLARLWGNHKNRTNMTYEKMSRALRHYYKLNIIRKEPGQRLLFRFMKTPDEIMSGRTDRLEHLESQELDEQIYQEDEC
# In short: as §1
Sequence,binding signal (SPIB),binding signal (ELK3),binding signal (ETV5),binding signal (ELK4),binding signal (ETV1),binding signal (ETS2),binding signal (ETV7),binding signal (ELK1),binding signal (ELF1),binding signal (ELF3),binding signal (ERF),binding signal (GABPA),binding signal (SPIC),binding signal (ETV3),binding signal (ETV6)
GGGTAT,"1.02 fold enrichment (6-mer frequency, TF over GST control)","1.04 fold enrichment (6-mer frequency, TF over GST control)","1.02 fold enrichment (6-mer frequency, TF over GST control)","1.1 fold enrichment (6-mer frequency, TF over GST control)","1.01 fold enrichment (6-mer frequency, TF over GST control)","1.02 fold enrichment (6-mer frequency, TF over GST control)","1.02 fold enrichment (6-mer frequency, TF over GST control)",,,,,,,,
CATAGT,,,"1.01 fold enrichment (6-mer frequency, TF over GST control)","1.14 fold enrichment (6-mer frequency, TF over GST control)",,"1.03 fold enrichment (6-mer frequency, TF over GST control)","1.11 fold enrichment (6-mer frequency, TF over GST control)","1.03 fold enrichment (6-mer frequency, TF over GST control)","1.01 fold enrichment (6-mer frequency, TF over GST control)","1.07 fold enrichment (6-mer frequency, TF over GST control)","1.13 fold enrichment (6-mer frequency, TF over GST control)",,,,
CGACGG,,,"1 fold enrichment (6-mer frequency, TF over GST control)","1.02 fold enrichment (6-mer frequency, TF over GST control)",,,"1.13 fold enrichment (6-mer frequency, TF over GST control)",,"1.01 fold enrichment (6-mer frequency, TF over GST control)",,,"1.09 fold enrichment (6-mer frequency, TF over GST control)","1.15 fold enrichment (6-mer frequency, TF over GST control)","1.05 fold enrichment (6-mer frequency, TF over GST control)","1.03 fold enrichment (6-mer frequency, TF over GST control)"
